PubChem BioAssay (Tox21)
Results filed as inconclusive are left out. Where a call stands in place of a potency, no number is given. A number with no mark means an inactive call. Activity calls are given as the source filed them. Calls follow the shape of the dose curve; as a rule, active = well fitted curve in the direction sought with a large enough effect in the repeat runs; inconclusive = weak or mixed curves; inactive = no such curve, though single readings can be large; an effect the other way counts as inactive or inconclusive.

Legend:
[1] = biological target: Cytochrome P450 2C19 (Homo sapiens) (UniProt P33261); experiment: Cytochrome P450 Family 2 Subfamily C Member 19 (CYP2C19) small molecule antagonists: luciferase reporter qHTS assay (AID 1671197); also: nearly all actives have a fitted effect of over 65% in size; as to activity change, negative = inhibition: series mostly up to about 120 µM
In short: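 Quantitative high-throughput screen of the Tox21 library using CYP2C19 with proluciferin substrate. Reaction: NADPH regeneration, 37C, 1 h, after 10 min compound preincubation at room temperature. Readout: luminescence.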

[2] = biological target: Cytochrome P450 2C9 (Homo sapiens) (UniProt P11712); experiment: Cytochrome P450 Family 2 Subfamily C Member 9 (CYP2C9) small molecule antagonists: luciferase reporter qHTS assay (AID 1671198); also: nearly all actives have a fitted effect of over 50% in size; as to activity change, negative = inhibition: series mostly up to about 120 µM
In short: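 CYP2C9 activity was measured with a P450-Glo proluciferin substrate. Enzyme–substrate mix was held with compound for 10 min at room temperature, then NADPH regeneration solution was added for 1 h at 37C. Luciferin product was read as luminescence.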

[3] = biological target: Cytochrome P450 1A2 (Homo sapiens) (UniProt P05177); experiment: Cytochrome P450 Family 1 Subfamily A Member 2 (CYP1A2) small molecule antagonists: luciferase reporter qHTS assay (AID 1671199); also: nearly all actives have a fitted effect of over 50% in size; as to activity change, negative = inhibition: series mostly up to about 120 µM
In short: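 Human CYP1A2 activity measured with a P450-Glo proluciferin substrate; compounds in DMSO preincubated 10 min at room temperature with enzyme-substrate mix, then NADPH regeneration system added for 1 h. Luciferin detection reagent, 20 min, luminescence read.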

[4] = biological target: Voltage-gated inwardly rectifying potassium channel KCNH2 (Homo sapiens) (UniProt Q12809); experiment: Human Ether-a-go-go-Related Gene (hERG) channel small molecule antagonists: fluorescence cell-based qHTS assay (AID 1671200); also: nearly all actives have a fitted effect of over 50% in size;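 as to activity change, negative = inhibition: hERG-expressing U2OS cells given a thallium stimulus after FluxOR II dye loading; series mostly up to about 77 µM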
In short: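 First, 1000 cells per well are seeded and cultured overnight at 37 C. Next, FluxOR II dye is loaded for 1 h at room temperature, protected from light. After 10 more minutes, stimulus is added and fluorescence is read.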

[5] = biological target: Cytochrome P450 3A4 (Homo sapiens) (UniProt P08684); experiment: Cytochrome P450 Family 3 Subfamily A Member 4 (CYP3A4) small molecule antagonists: luciferase reporter qHTS assay (AID 1671201); also: nearly all actives have a fitted effect of over 50% in size; as to activity change, negative = inhibition: series mostly up to about 120 µM
In short: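 Enzyme and proluciferin substrate are mixed with test chemicals for 10 min, then NADPH regeneration system drives turnover for 1 h at room temperature. A detection reagent halts the reaction; luminescence after 20 min gives relative activity.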
Potency is read from the fitted curve at half-maximal effect.

Sequence of Voltage-gated inwardly rectifying potassium channel KCNH2 (Homo sapiens) (Q12809 whole entry, looked up): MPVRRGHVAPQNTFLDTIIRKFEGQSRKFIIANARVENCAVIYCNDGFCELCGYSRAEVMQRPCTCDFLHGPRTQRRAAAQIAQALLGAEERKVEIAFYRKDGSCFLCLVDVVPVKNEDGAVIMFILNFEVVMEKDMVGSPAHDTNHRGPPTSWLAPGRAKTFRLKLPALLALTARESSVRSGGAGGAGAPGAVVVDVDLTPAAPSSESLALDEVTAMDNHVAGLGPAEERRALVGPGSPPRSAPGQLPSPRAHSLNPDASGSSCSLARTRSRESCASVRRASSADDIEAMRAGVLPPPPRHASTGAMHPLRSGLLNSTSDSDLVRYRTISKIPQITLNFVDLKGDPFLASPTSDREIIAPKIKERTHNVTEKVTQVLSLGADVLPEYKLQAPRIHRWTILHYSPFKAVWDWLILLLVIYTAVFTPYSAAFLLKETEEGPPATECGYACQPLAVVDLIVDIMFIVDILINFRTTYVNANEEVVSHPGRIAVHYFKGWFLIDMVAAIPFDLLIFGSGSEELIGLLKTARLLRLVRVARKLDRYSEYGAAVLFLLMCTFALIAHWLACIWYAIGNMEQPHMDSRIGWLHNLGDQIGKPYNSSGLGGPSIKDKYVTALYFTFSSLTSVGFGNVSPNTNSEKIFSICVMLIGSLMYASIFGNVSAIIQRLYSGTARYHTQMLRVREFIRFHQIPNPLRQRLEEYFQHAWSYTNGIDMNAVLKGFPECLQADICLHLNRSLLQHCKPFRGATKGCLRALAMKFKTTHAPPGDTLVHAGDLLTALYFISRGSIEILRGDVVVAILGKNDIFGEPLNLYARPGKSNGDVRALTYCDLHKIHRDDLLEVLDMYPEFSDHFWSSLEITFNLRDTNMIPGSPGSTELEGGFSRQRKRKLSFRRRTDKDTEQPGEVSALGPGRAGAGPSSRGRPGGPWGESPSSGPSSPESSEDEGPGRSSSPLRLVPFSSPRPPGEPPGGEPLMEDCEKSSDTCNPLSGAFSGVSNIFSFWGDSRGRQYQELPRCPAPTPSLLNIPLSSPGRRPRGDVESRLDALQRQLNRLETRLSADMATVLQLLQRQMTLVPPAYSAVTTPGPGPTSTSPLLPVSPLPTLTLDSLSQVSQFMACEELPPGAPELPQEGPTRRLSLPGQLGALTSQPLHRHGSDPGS
Sequence of Cytochrome P450 3A4 (Homo sapiens) (P08684 whole entry, looked up): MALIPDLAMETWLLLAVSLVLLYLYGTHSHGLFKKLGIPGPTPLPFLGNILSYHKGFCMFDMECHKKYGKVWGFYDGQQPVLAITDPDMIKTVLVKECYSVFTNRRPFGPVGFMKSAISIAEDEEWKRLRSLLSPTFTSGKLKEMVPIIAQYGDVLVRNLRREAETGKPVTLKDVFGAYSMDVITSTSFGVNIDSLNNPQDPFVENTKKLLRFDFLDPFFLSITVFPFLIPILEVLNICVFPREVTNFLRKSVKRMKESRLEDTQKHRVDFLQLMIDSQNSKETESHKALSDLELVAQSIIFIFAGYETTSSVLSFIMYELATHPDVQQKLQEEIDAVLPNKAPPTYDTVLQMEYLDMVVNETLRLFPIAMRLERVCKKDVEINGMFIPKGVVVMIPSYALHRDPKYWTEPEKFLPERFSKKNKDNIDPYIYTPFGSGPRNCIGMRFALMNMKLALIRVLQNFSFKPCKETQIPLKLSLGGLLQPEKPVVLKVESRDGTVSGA
Sequence of Cytochrome P450 1A2 (Homo sapiens) (P05177 whole entry, looked up): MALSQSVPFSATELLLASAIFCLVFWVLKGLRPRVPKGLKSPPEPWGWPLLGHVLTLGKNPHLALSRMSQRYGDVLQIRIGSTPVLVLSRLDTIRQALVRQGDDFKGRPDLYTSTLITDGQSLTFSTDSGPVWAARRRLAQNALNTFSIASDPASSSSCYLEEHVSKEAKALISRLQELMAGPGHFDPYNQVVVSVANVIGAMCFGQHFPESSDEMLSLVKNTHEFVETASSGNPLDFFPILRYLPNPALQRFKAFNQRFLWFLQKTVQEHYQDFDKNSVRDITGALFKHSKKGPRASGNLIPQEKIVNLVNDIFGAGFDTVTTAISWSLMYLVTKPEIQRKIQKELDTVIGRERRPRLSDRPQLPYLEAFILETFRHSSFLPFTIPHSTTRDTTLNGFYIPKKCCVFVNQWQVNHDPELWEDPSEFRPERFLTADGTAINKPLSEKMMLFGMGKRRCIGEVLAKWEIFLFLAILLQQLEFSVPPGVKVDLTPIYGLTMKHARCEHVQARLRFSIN
Sequence of Cytochrome P450 2C9 (Homo sapiens) (P11712 whole entry, looked up): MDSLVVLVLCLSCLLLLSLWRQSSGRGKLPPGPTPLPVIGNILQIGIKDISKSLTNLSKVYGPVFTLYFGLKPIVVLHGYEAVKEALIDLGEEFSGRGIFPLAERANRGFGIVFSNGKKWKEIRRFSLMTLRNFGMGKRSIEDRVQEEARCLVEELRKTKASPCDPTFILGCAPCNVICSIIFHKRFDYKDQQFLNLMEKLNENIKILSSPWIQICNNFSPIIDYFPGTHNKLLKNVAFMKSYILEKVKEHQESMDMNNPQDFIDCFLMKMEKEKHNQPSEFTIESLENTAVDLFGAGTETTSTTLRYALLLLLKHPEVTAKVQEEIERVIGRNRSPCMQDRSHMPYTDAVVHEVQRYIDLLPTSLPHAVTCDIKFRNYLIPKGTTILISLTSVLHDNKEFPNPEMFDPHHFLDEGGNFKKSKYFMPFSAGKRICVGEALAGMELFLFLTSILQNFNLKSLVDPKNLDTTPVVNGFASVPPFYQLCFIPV
Sequence of Cytochrome P450 2C19 (Homo sapiens) (P33261 whole entry, looked up): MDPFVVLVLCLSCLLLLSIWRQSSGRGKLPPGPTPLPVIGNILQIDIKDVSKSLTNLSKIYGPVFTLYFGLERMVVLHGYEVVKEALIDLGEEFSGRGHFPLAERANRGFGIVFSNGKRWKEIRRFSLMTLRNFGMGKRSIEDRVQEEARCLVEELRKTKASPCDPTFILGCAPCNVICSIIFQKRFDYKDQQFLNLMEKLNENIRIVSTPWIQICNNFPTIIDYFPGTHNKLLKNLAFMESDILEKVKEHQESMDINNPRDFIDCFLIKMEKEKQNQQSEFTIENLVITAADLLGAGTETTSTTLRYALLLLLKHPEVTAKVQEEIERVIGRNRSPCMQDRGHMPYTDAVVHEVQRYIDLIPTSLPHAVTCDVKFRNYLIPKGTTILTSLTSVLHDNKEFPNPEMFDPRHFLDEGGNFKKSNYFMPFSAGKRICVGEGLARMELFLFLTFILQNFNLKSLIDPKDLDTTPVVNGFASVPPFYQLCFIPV

Compound | Potency [1] | Potency [2] | Potency [3] | Potency [4] | Potency [5] | activity change, negative = inhibition [1] | activity change, negative = inhibition [4] | activity change, negative = inhibition [5]
OCCN(CCO)CCN(CCO)CCO | inactive | inactive | inactive | inactive | inactive |  |  | 
CCCCCCCCOC(=O)CCCCCCCCC(=O)OCCCCCCCC | inactive | inactive | inactive | inactive | inactive |  |  | 
CCC(=O)Nc1ccc(O)cc1 | inactive | inactive | inactive | inactive | inactive |  |  | 
CCOc1ccc(OCC)c(Cl)c1 | inactive | inactive | 25.2 µM (active) | inactive | inactive |  |  | 
CC(C)(C)C1CCCCC1=O (stereo not given) | inactive | inactive | inactive | inactive | inactive |  |  | 
CC(C)c1ccccc1 | inactive | inactive | inactive | inactive | inactive |  |  | 
O=C1CCCc2ccccc21 | inactive | inactive | 36 µM (active) | inactive | inactive |  |  | 
COc1cc2c(cc1N)oc1ccccc12 | 4.57 µM (active) | 6.46 µM (active) | 0.513 µM (active) | inactive | 7.25 µM (active) |  |  | 
CCCCc1ccc2nc(NC(=O)OC)[nH]c2c1 | inactive | inactive | inactive | inactive | inactive |  |  | 
CC(=O)Oc1cc(C(C)C)c(OCCN(C)C)cc1C | inactive | inactive | 5.12 µM (active) | inactive | inactive |  |  | 
CCC/C=C/CO | inactive | inactive | inactive | inactive | inactive |  |  | 
NCCC(O)(P(=O)(O)O)P(=O)(O)O | inactive | inactive | 24.5 µM (active) | inactive | inactive |  |  | 
CC(C)OC(C)C | inactive | inactive | inactive | inactive | inactive |  |  | 
CN1CCN(N)CC1 | inactive | inactive | inactive | inactive | inactive |  |  | 
FC(F)(F)C(Cl)(Cl)Cl | inactive | inactive | inactive | inactive | inactive |  |  | 
CCC(=O)c1ccc2c(c1)N(CCCN(C)C)c1ccccc1S2 | 11 µM (active) | inactive | 1.82 µM (active) | 9.52 µM (active) | inactive |  |  | 

Compound | Potency [1] | Potency [2] | Potency [3] | Potency [4] | Potency [5] | activity change, negative = inhibition [1] | activity change, negative = inhibition [4] | activity change, negative = inhibition [5]
CN1CCN(c2c(F)cc3c(=O)c(C(=O)O)cn(CCF)c3c2F)CC1 | inactive | inactive | inactive | inactive | inactive |  |  | 
CC(C)CC(=O)OCc1ccccc1 | inactive | inactive | inactive | inactive | inactive |  |  | 
O=C1CCCCC1C1CCCCC1 (stereo not given) | inactive | inactive | inactive | inactive | inactive |  |  | 
O=C(O)[C@@H](O)[C@H](O)[C@H](O)[C@@H](O)C(=O)O | inactive | inactive | inactive | inactive | inactive |  |  | 
CCCCNC(=S)NCCCC | 79.6 µM (active) | 71 µM (active) | 44.8 µM (active) | inactive | 31.7 µM (active) |  |  | 
Cc1c(C(=O)NCCO)[n+](=O)c2ccccc2n1[O-] | inactive | inactive | inactive | inactive | inactive |  |  | 
Nc1ccc(Oc2ccc(N)c(N)c2)cc1 | 20 µM (active) | 6.33 µM (active) | 35.6 µM (active) | inactive | 3.56 µM (active) |  |  | 
C[C@@H]1CN(c2c(F)c(N)c3c(=O)c(C(=O)O)cn(C4CC4)c3c2F)C[C@H](C)N1 |  | inactive | inactive |  |  | 45.2% [at 23.6 µM] | -2.21% [at 15.8 µM] | -3.59% [at 23.6 µM]
Cc1cc2nc(N)sc2cc1C | 28.5 µM (active) | 35.9 µM (active) | 1.14 µM (active) | inactive | 25.4 µM (active) |  |  | 
O=Cc1ccc(F)c(Br)c1 | inactive | inactive | 35.6 µM (active) | inactive | inactive |  |  | 
OCc1c2ccccc2cc2ccccc12 | 35.7 µM (active) | 22.5 µM (active) | 0.897 µM (active) | inactive | 25.3 µM (active) |  |  | 
CC(C)S | inactive | inactive | inactive | inactive | inactive |  |  | 
CC1=C2[C@H](/C=C(\C)C(=O)O)CC[C@@H](C)[C@H]2CC1 | 73.7 µM (active) | 65.6 µM (active) | 65.6 µM (active) | inactive | inactive |  |  | 
O=C1CCN(c2ccccc2)N1 | 80 µM (active) | 8 µM (active) | 35.7 µM (active) | inactive | 35.7 µM (active) |  |  | 
CCCCCCn1c(=O)c2c(ncn2C)n(C)c1=O | 30.9 µM (active) | inactive | 15.5 µM (active) | inactive | inactive |  |  | 
